KDM5B inhibitor = Primary screen for KDM5B Histone Demethylases FDH-coupled qHTS; Potency, µM (highest dose often 57.7 µM), most hits filed as inhibitors; KDM5B demethylase, FDH-coupled NADH fluorescence (FDH is formaldehyde dehydrogenase); 220,000 compounds, 2.6% hits; active means well fitted inhibition curve with a large enough effect; further: nearly all actives have a fitted effect of over 70% in size
Target sequence (Q9UGL1 whole entry, looked up): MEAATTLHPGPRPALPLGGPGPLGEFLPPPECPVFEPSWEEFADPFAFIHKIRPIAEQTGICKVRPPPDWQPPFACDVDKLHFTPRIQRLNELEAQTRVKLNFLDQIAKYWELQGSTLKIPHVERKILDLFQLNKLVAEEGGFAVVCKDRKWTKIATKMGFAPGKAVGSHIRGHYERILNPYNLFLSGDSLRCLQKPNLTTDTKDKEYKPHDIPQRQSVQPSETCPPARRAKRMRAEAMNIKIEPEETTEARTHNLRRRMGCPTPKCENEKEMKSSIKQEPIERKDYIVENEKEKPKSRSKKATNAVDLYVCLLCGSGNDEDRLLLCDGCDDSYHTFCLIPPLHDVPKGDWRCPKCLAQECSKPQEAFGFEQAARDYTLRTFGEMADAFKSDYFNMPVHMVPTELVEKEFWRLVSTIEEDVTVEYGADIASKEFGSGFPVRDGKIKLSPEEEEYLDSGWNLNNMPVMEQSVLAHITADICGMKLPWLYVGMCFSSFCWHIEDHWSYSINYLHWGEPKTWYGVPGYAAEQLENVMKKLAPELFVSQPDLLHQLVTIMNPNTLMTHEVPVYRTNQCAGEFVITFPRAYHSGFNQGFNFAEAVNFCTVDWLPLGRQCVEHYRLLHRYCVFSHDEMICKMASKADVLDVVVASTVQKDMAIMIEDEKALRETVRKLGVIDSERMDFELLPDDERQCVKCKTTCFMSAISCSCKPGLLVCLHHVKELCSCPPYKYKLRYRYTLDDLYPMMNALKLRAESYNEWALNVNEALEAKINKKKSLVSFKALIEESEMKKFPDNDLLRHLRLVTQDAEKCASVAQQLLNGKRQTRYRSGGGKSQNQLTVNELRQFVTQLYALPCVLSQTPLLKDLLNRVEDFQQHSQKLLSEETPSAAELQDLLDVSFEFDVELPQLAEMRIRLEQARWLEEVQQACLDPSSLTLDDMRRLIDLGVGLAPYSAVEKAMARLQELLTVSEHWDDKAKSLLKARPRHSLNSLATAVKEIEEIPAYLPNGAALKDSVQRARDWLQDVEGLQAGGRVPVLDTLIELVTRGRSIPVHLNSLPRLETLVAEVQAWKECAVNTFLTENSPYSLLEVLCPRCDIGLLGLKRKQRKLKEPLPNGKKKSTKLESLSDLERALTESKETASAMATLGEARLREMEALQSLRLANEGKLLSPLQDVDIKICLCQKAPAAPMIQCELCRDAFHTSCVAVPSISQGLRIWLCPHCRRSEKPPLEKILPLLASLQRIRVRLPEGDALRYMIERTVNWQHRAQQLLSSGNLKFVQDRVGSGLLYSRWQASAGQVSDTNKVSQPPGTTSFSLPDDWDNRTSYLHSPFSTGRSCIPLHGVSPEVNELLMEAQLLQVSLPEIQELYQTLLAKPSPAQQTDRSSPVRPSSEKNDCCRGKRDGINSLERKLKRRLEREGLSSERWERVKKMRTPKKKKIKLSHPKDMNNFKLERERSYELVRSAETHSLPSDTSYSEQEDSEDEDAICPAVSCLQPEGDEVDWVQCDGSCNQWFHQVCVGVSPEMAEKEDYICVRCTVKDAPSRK
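Compound dilutions met 200 nM (final) KDM5BΔAP for 10 min at room temperature before substrate addition. The substrate mix held 12.5 µM H3K4me3 with cofactors 25 µM α-ketoglutarate and 50 µM Fe²⁺. NADH signal gain over 30 min defined activity.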
Large screens that a line does not name were inactive. Many of the other results were omitted from the sample, so hits are more common in it than they were.

Cc1ccccc1CN1Cc2nc(-c3ccccc3)ccc2OCC1=O	none
Cc1ccc(NC(=O)CN(C)C(=O)COC(=O)c2nc3nccc(C)n3n2)cc1	none
COc1ccc(NC(=O)CSc2nnc(CN3CCOCC3)n2C)cc1Cl	none
COc1ccccc1N1CCN(C(=O)c2ccc(CS(=O)c3ccccc3C)o2)CC1 (centres undefined)	none
COC(=O)c1ccc(CNC2CCCCC2)o1	none
Cc1ccc(C(=O)c2sc(Nc3ccccc3F)nc2N)c(C)c1	none
Cc1ccc(-c2nn(CC(=O)N3CCN(C)CC3)c(=O)c3ccccc23)cc1	none
CCC(C(=O)NC1CCCCC1)n1c(SCc2ccc(F)cc2)nc2ccncc21 (centres undefined)	none
O=C(O)c1ccccc1C(=O)N1Cc2[nH]cnc2C[C@H]1c1nc(-c2ccncc2)no1	none
Cc1ccc(NC(=O)c2ccc(N3CC4CC(C3)[C@H]3CCCC(=O)N3C4)nc2)cc1 (some centres undefined)	none
COc1ccc(C)nc1-c1cccc(OC)c1C(=O)N(C(C)C)C(C)C	none
O=c1c2nc(Nc3cccnc3)ccc2ncn1Cc1ccccc1	none
COc1ccc(-c2cnc3n[nH]c(-c4sccc4C)c3n2)cc1	none
CCN1C(=O)C(CC(=O)N2CCCCCC2)Sc2ncccc21 (centres undefined)	none
CNc1c(NC(=O)c2ccc(Br)o2)c(=O)oc2ccccc12	none
Cc1cc2c(cc1S(=O)(=O)N1CCCCC1)OCC(=O)N2	none
CCCc1noc(-c2ccn3c(CNC(=O)c4ccccc4F)nnc3c2)n1	KDM5B inhibitor 8.9µM
COc1ccc(OC)c(NC(=O)c2cc3n(n2)CC(c2ccc4c(c2)OCO4)OC3)c1 (centres undefined)	none
O=C1CC2CCN(C(=O)c3cccc(Cl)c3)CC2CCN1 (centres undefined)	none
Cc1ccc2[nH]c3c(=O)n(CC(=O)Nc4ccc(Br)cc4C)ncc3c2c1	none
CC(=O)c1cc(C(=O)NCc2cccnc2N(C)Cc2ccccc2)cs1	none
CCn1c(C)nc2cc(C(N)=O)ccc21	none
Cc1nc2cc(C(=O)N3CCC4(CC3)c3nc[nH]c3CCN4C)ccc2s1	none
CC(=O)Nc1ccccc1SCc1cc(=O)n2cc(C)sc2n1	none
O=C(N/N=C/c1ccc(-c2ccccc2)cc1)c1cccs1	none
CSCC(=O)N[C@H]1CCN2C(=O)N(c3ccc(C(C)C)cc3)C(=O)[C@@H]2C1	none
COc1ccc(CCc2nc3nccc(-c4cccs4)n3n2)cc1	none
CS(=O)(=O)c1ccc(CN2CCC(O)(Cn3ccnc3)CC2)cc1	none
COc1ccc(CN2CCn3c(nn(-c4ccc([N+](=O)[O-])cc4)c3=O)C2)cc1	KDM5B inhibitor 32µM
CC(C)(Oc1nn(CCN2CCOCC2)c2ccccc12)C(=O)NCCCn1ccnc1	none
O=C(CCC1CCCC1)N1CCCC(c2nc(CCOCC3CCOCC3)no2)C1 (centres undefined)	none
COc1ccccc1Nc1ncc2c(n1)CN(C(=O)c1cc3ccccc3n1C)CCN2	KDM5B inhibitor 39.8µM
CN1C(=O)CO[C@H]2CN(S(C)(=O)=O)C[C@H]21	none
O=C1CCCC2=C1C(c1ccc(Cl)cc1)n1nc(-c3cccnc3)nc1N2 (centres undefined)	none
CCc1noc(-c2ccn3c(CNC(=O)c4cc(F)ccc4F)nnc3c2)n1	none
O=C(NC1CCCc2c1cnn2-c1ccccn1)c1cn[nH]c1-n1cnnn1 (centres undefined)	none
COc1ccc(-c2nsc(NC(=O)C(C)Oc3ccc(Cl)c(C)c3)n2)cc1 (centres undefined)	none
Cc1ccc(NC(=O)Cn2nc(-c3ccccc3)ccc2=O)cc1S(=O)(=O)N1CCOCC1	none
CC(CCc1ccccc1)NC(=O)CCn1ccn2nc3c(c2c1=O)CCCC3 (centres undefined)	none
O=C(c1ccccc1F)N1C[C@@H](CO)[C@H](c2nc(C3CC3)no2)C1	none
Cc1cc(F)ccc1NCc1ccccc1-c1nnc(-c2ccccc2Cl)o1	none
COc1ccccc1N1CCN(C(=O)CSc2nc3ccccc3nc2Cc2ccc(C)cc2)CC1	none
COc1ccc(CC(=O)N2CCC(Nc3nccnc3OC)CC2)cc1	KDM5B inhibitor 28.2µM
COc1ccc(C(=O)NCC(=O)N2CCCCCNC(=O)CC2c2ccccc2)c(OC)n1 (centres undefined)	none
Cc1ccc(N2CCN(c3nc4ccccc4n4nnnc34)CC2)c(C)c1	none
O=C(C1CC1)N1CCC(Oc2cccnc2)C1 (centres undefined)	none
CCOc1ccc(NC(=O)N2CCC(C(N)=O)(N3CCCCC3)CC2)cc1	none
O=C(CNC(=O)c1ccccc1)OCc1cc(=O)n2ccsc2n1	none
Cc1nn2c(NCCc3ncc[nH]3)cc(-c3ccccc3)nc2c1C	KDM5B inhibitor 32µM
Fc1ccc2nc(CO[C@H]3CN(Cc4ccccn4)C[C@H]3F)[nH]c2c1	none
Cc1noc([C@@H]2CN(C(=O)c3cccc4[nH]ccc34)C[C@H]2CO)n1	KDM5B inhibitor 28µM
COc1ccccc1C(=O)N1CCn2c(nn(-c3ccc(F)cc3F)c2=O)C1	none
CCOc1nc2ccccc2nc1N1CCC(C(=O)Nc2cccc3ccccc23)CC1	none
CCC(C)c1ccccc1NS(=O)(=O)c1cnn(CC)c1 (centres undefined)	none
Cc1cc(C(=O)NC2CC2)c2c(C3CCCNC3)noc2n1 (centres undefined)	none
O=C1COc2ccc(-c3ccncc3)nc2CN1Cc1ccccc1	KDM5B inhibitor 35.5µM
CN(C)c1ccc(-c2nnnn2[C@H]2CO[C@H]3[C@@H]2OC[C@@H]3NC(=O)Nc2ccc(Oc3ccccc3)cc2)cc1	KDM5B inhibitor 12.6µM
CCOc1ccc(C(=O)NCCc2csc(-c3cccc(C)c3)n2)cc1	none
COc1ccccc1CNC(=O)c1cc2n(n1)CC(c1ccc3c(c1)OCO3)OC2 (centres undefined)	KDM5B inhibitor 25µM
CCOCC1(C)COc2ccc(C(=O)Nc3ccc(Cl)cc3)cc2N1 (centres undefined)	KDM5B inhibitor 28µM
Cc1ccc(CNC(=O)c2c(C)sc3ccn(CC(C)C)c(=O)c23)o1	KDM5B inhibitor 25.1µM
Cc1nccc(N2CCC(COc3ccc4c(cnn4CC[S+](C)(=O)[O-])c3)CC2)n1	none
C=CCNC(=O)c1ccccc1NC(=O)c1cccc(C#N)c1	none
CCc1nncn1C1CCN(S(=O)(=O)c2ccc(C)c(Cl)c2)CC1	none
O=C(O)/C=C/c1cccc(Br)c1	none
Cc1ccc(Cl)cc1NC(=O)N[C@H](CC(C)C)C(=O)O	none
COc1ccccc1-c1noc(-c2nc(-c3ccc4c(c3)OCO4)no2)n1	none
CC1CCCN1C(=O)c1cc(-c2cnn(C(C)C)c2)nc2cc(F)ccc12 (centres undefined)	KDM5B inhibitor 28µM
O=C(c1cncc(Br)c1)N1CCCC(Cc2nc(C3CCOCC3)no2)C1 (centres undefined)	KDM5B inhibitor 31.6µM
O=C(c1cc(-c2ccc(Cl)cc2Cl)c2cccn2n1)N1CCCC1	none
O=C(CN1CCCc2cc(F)ccc21)Nc1cccc2nsnc12	none
CCOc1ccc(S(=O)(=O)N(C)C2CCCCC2)cc1	none
CCOc1ccc(CCNC(=O)c2cc(=O)[nH]c3ccc(S(=O)(=O)N(CC)CC)cc23)cc1OCC	none
O=C(NC1CC1)c1nc(-c2ccc(F)cc2)c2cnccn12	KDM5B inhibitor 35µM
COc1ccccc1CNC(=O)CSc1nc2ccccc2c2nc(=O)c(-c3ccccc3)nn12	none
COc1ccc(CN(C)C(C)c2cccs2)cc1 (centres undefined)	none
O=C(NC1CC1)c1ccn2cncc2c1	none

Screening data: PubChem BioAssay, National Center for Advancing Translational Sciences (NCATS)
